# The source made the active and inactive calls. The calls were made as follows: active = hit-call score of the fitted dose curve at least 0.9, where 1 is the maximum; inactive = score below 0.9.
# Read-out: cysteine-aspartic acid protease (CASP8), CASP8 (gene 841)
# Experiment: LTEA_HepaRG_CASP8: Life Technologies and Expression Analysis (LTEA) Assay for cysteine-aspartic acid protease (CASP8) using HepaRG (AID 2283480)
# Settings: mRNA level, 48 h; actives raise or lower the signal
# Method: LTEA_HepaRG is a cell based, multiplexed-readout assay that uses HepaRG, a human liver cell line, with measurements taken at 48 hours after chemical dosing on a 96-well plate.LTEA_HepaRG_CASP8 is one of 102 assay component(s) measured in the LTEA HepaRG cell culture assay. It is a marker of Cell proliferation, survival, death.Data from the assay component LTEA_HepaRG_CASP8 was analyzed into 1 endpoint. This assay endpoint, LTEA_HepaRG_CASP8, was analyzed with bidirectional fitting relative to DMSO as the negative control and baseline of activity. Using a type of inducible reporter, measures of mRNA induction for gain or loss-of-signal activity can be used to understand regulation of transcription factor activity. To generalize the intended target to other relatable targets, this assay endpoint is annotated to the protease intended target family, where the subfamily is cysteine protease.
# A total of 1060 chemcials from the ToxCast library were tested in eight-point concentration-response experiments. Cell culture and cytotoxicity assays were conducted at Thermo Fisher Scientific's Custom Services facility (Madison, WI). A single lot of human HepaRG cells (Thermo Fisher Scientific, Frederick, MD) was used for the cell culture experiments. 96-well format collagen type I coated plates of human HepaRG cells were prepared using established methods. Briefly, cryopreserved HepaRG cells were thawed, plated at a density of approximately 100,000 cells/well in HepaRG Thaw, Plate, and General Purpose media (HPRG770, Thermo Fisher Scientific), and incubated for 48 hours. 0.5% DMSO was selected as vehicle control to balance the requisite need of DMSO in HepaRG cultures to maintain differentiation (for example, baseline metabolism, proportions of hepatocytes vs. cholangiocytes), while enabling further hepatic receptor pathway activation (for example, PXR and CAR) in response to chemical exposure. 48 hours after plating, the culture medium was replaced with HepaRG Serum-Free Incudtion Media. Cells were exposed to each test chemical in duplicate and maintained in CO2 incubators for another 48 hours. Chemical plates were thawed to room temperature and 200x concentrations of treatment groups were prepared. 8-point conentration-reponse curves were made with the highest exposure at 100 uM, followed by half-log dilutions, all in 0.5% DMSO. Each test plate contained variouse controls, induction positive controls (1mM phenobarbital), cytotoxicity positive controls ([…] aflatoxin B1), vehicle controls (0.5% DMSO), and total lysis controls (0.5% DMSO). Cell morphology images were taken using an Essen IncuCyte FLR automated microscope, with six 96-well plates imaged in about 24 minutes. Images were captured and exported and JPEG files. Spent culture media was transfered to black-well plates for the LDH assay, and remaining media was sorted at -80 C for later use. Cells were treated with RLT buffer and frozen until shipped for gene expression analysis. Total RNA was isolated from the cell suspension in 75 uL of Buffer RLT (Qiagen, Germantown, MD 20874) by Quintiles/Expression Analysis (Durham, NC) using a custom isolation procedure. Total RNA from each plate well was transferred to a preamplification plate. Fluidigm's 96.96 Dynamic ArrayTM (Fluidigm, Amsterdam, the Netherlands) technology was used for gene expression analyses by quantitative reverse transcription polymerase chain reaction (qRT-PCR, performed by Quintiles/Expression Analysis, Durham, NC)89. Standard TaqManTM Assays (Applied Biosystems/ThermoFisher Scientific, Foster City, CA) were used to assess the expression of 93 genes selected based on their selectivity and sensitivity to important hepatic receptors known to be modulated by environmental chemicals; importance in human hepatocyte functionality; and hepatotoxicity. […]
Structure (SMILES),outcome,AC50
Cc1ccc(N)cc1O,inactive,
COc1ccc(-n2nc(C(F)F)cc2-c2ccc(S(C)=O)cc2)cc1 (stereo not given),inactive,
COc1ccc(/C=C/S(=O)(=O)NC(=O)c2ccc(C)cc2Cl)cc1,inactive,
CC(=O)c1ccc2c(c1)[C@H](NC(=O)c1ccc(F)cc1)[C@@H](O)C(C)(C)O2,inactive,
CC/C(=C\C(=N/O)C(N)=O)C(C)[N+](=O)[O-] (stereo not given),inactive,
CC[C@H]1CC[C@H](NCc2cc3c(cc2OC)[C@H]2C[C@H]2C(=O)N3C)[C@H](c2ccccc2)N1,inactive,
CCC(C)(C)C(=O)O[C@H]1C[C@@H](C)C=C2C=C[C@H](C)[C@H](CC[C@@H]3C[C@@H](O)CC(=O)O3)[C@H]21,inactive,
CC(C)CCO,inactive,
CCCCC(CC)COC(=O)c1ccc(C(=O)OCC(CC)CCCC)cc1 (stereo not given),inactive,
O=C(O)c1cccc(Oc2ccccc2)c1,inactive,
COC(=O)CC(=O)OC,inactive,
CC(C)=CCCC(C)=CC=O,inactive,
Nc1cccc(N)c1,inactive,
CC(=O)OCCC(C)C,inactive,
COc1ccc2sc(C(=O)Nc3nnn[nH]3)c(OC(C)C)c2c1,,39.2 µM (active)
CCCCCCCCCCCCCCCO,inactive,
CCOC(=O)CC(CC(=O)OCC)(OC(C)=O)C(=O)OCC,inactive,
CCNc1ccccc1,inactive,
CCCC(=O)OCC,inactive,
CCCN(C1CCN(C(=O)C2CCNCC2)CC1)[C@@H]1CCc2ccc(OC)cc2C1,inactive,

Structure (SMILES),outcome,AC50
Cc1[nH]cnc1C[C@H]1CCc2c(C)c3ccccc3n2C1=O,,66.7 µM (active)
O=C(O)CC(O)C(=O)O (stereo not given),inactive,
C=CCCCCCCCCC(=O)O,inactive,
CCOCCOCCOCCO,inactive,
Nc1ccc(Nc2ccccc2)cc1,inactive,
O=C1CCC(N2C(=O)c3ccccc3C2=O)C(=O)N1 (stereo not given),inactive,
O=c1[nH]c2ccc(S(=O)CCN3CCC(Cc4ccc(F)cc4)CC3)cc2o1 (stereo not given),inactive,
Cc1ccc(C)c(O)c1,inactive,
CCn1nc(Cc2ccccc2)cc1C1CCN(C[C@H]2C[C@H](N(C)[C@@H](C(=O)O)C(C)C)C[C@@H]2c2cccc(F)c2)CC1,inactive,
CN(C)c1ccc(N=NS(=O)(=O)O)cc1,inactive,
Cc1ccc(O)cc1,inactive,
CNCc1ccc(NC(=O)c2c[nH]c3c2C(=O)CCC3)cc1,inactive,
Oc1ccc2c(c1)-c1ccccc1C2,inactive,
Cn1cnc([N+](=O)[O-])c1Sc1ncnc2nc[nH]c12,inactive,
CC(O)CN(CCN(CC(C)O)CC(C)O)CC(C)O (stereo not given),inactive,
C1=CCCC=CCCC=CCC1,inactive,
Cn1c(=O)cc(Oc2ccc(F)cc2F)c2cnc(NCC(C)(C)O)nc21,inactive,
O=C(O)c1cccc(N(Cc2cccnc2)c2ccc(OC(F)F)c(OC(F)F)c2)c1,inactive,
C=CC(=C)CCC=C(C)C,inactive,
CCCCCCCCO,inactive,

# — PubChem BioAssay (EPA / NIEHS)
